Experimental findings from PubChem BioAssay are described below.

A short description of assay [1]: antimalarial activity against Dd2 strain (AID 2302;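 active = growth inhibition above 50% at the single 2 µM test dose, taken to imply half-maximal potency below 2 µM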;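 note: 0% = DMSO untreated growth and 100% = chloroquine plus artemisinin killed control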). To be noted: P. falciparum Dd2 in RBCs, LDH growth readout, 72 h; at 2 µM; active compounds read high.
Assay [2] can be described thus: human hepatoma cell viability loss – ATP luminescence, cytotoxicity control for P. falciparum antimalarial project, primary screen (AID 2303;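 active = inhibition above 50%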;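 note: 0% = DMSO wells and 100% = digitonin-killed cells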). Conditions: HepG2 viability, 24-48 h, at 10 µM, active compounds read high.
The target of assay [3] is L-lactate dehydrogenase (Plasmodium falciparum (isolate CDC / Honduras)) (UniProt Q27743). The experiment in a line: PfLDH activity inhibition – cell lysate, 3D7 strain, counter-screen for P. falciparum growth inhibition project (AID 2304).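 Note: 0% = vehicle and 100% = reference inhibitor.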 Conditions: P. falciparum 3D7 crude extract, LDH APAD/NBT absorbance; at 2 µM; active compounds read high.
Assay [4] can be described thus: inhibition of 3D7 malaria parasite growth – strain 3D7 (AID 2306).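 Note: 0% = DMSO wells and 100% = chloroquine plus artemisinin control wells.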 Conditions: P. falciparum 3D7 erythrocytic growth, LDH absorbance, 72 h; at 2 µM; active compounds read high.
Assay [5] concerns the target Calcium-dependent protein kinase 1 (Plasmodium falciparum (isolate 3D7)) (UniProt P62344). The experiment in a line: PfCDPK1 kinase inhibitors, biochemical, TCAMS library (AID 1159585; cut-off not given, nearly all actives have IC50 up to about 0.98 µM;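 note: inhibitors leave more ATP so luminescence rises with inhibition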). To be noted: recombinant PfCDPK1, Kinase-Glo ATP depletion luminescence. On the technique in general: Kinase-Glo measures the ATP left after a reaction by luminescence.
For assay [6], the target named is Plasmodium falciparum protein kinase 6 (PK6, PF3D7_1337100) (UniProt Q8IDW1). The experiment in a line: PfPK6 kinase inhibitors, biochemical, TCAMS library (AID 1159586). Conditions: recombinant PfPK6, Kinase-Glo ATP depletion luminescence.
The target of assay [7] is Protein kinase 7 (PK7), Plasmodium falciparum 3D7 (PF3D7_0213400) (UniProt Q7YTF7). Briefly: inhibition of Plasmodium PK7 catalytic activity – biochemical, TCAMS antimalarial set, Kinase-Glo luminescence (AID 1159587). Conditions: recombinant PfPK7, Kinase-Glo ATP depletion luminescence.
Assay [8] deals with Calcium-dependent protein kinase 4 (Plasmodium falciparum (isolate 3D7)) (UniProt Q8IBS5). The experiment in a line: PfCDPK4 kinase inhibitors, biochemical, TCAMS library (AID 1159588; cut-off not given, nearly all actives have IC50 up to about 0.91 µM). Conditions: recombinant PfCDPK4, Kinase-Glo ATP depletion luminescence.

For orientation: inhibition means the relative decrease from the control value, in per cent.

Unmarked numbers belong to inactive results. For some of these results: Measured potencies and affinities stand elsewhere. The source made the active and inactive calls. Unless noted, the rule behind the calls is not given here.

Plasmodium falciparum protein kinase 6 (PK6, PF3D7_1337100), sequence (Q8IDW1 1-305): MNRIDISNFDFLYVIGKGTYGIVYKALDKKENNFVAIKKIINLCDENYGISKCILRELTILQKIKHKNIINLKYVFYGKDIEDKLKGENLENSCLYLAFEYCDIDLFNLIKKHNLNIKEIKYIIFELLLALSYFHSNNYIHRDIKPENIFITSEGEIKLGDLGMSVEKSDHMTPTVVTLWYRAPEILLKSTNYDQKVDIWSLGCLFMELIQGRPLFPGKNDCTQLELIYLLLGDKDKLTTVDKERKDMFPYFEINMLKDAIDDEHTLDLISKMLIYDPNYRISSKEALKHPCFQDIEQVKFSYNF
Protein kinase 7 (PK7), Plasmodium falciparum 3D7 (PF3D7_0213400), sequence (Q7YTF7 1-343): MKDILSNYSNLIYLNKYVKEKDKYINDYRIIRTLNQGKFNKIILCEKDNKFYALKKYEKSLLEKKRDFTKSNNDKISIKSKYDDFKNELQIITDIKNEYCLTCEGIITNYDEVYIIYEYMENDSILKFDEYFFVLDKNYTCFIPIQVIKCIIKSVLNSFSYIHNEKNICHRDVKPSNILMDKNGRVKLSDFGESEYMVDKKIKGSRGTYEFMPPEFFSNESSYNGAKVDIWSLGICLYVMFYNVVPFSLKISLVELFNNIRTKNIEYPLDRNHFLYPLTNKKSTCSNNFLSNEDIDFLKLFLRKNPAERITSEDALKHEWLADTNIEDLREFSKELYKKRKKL
Calcium-dependent protein kinase 1 (Plasmodium falciparum (isolate 3D7)), sequence (P62344 whole entry, looked up): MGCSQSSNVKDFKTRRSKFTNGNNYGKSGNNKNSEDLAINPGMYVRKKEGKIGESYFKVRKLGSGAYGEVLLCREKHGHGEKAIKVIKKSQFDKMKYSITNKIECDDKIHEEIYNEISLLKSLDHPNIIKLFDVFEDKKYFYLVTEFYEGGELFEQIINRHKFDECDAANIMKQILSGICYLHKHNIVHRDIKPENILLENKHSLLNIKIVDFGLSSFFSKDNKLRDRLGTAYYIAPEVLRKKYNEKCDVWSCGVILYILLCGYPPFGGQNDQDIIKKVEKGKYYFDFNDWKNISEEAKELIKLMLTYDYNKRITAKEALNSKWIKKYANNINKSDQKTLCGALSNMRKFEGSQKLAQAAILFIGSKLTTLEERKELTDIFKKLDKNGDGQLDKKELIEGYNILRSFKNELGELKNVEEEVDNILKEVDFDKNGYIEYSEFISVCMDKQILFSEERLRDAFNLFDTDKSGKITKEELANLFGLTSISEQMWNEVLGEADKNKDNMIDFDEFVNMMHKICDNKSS
Calcium-dependent protein kinase 4 (Plasmodium falciparum (isolate 3D7)), sequence (Q8IBS5 whole entry, looked up): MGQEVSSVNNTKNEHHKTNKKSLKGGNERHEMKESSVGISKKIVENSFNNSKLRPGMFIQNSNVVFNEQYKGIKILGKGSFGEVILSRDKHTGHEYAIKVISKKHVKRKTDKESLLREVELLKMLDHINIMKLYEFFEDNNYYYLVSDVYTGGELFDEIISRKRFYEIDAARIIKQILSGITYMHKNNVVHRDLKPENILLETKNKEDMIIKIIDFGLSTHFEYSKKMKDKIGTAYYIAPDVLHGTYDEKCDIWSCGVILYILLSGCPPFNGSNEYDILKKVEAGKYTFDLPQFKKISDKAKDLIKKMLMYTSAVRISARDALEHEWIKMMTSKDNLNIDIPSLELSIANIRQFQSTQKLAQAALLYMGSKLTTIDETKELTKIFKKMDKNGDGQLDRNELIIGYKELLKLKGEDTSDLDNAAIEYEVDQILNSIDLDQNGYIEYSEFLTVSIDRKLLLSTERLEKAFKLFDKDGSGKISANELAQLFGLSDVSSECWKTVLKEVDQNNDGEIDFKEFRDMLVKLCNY
L-lactate dehydrogenase (Plasmodium falciparum (isolate CDC / Honduras)), sequence (Q27743 whole entry, looked up): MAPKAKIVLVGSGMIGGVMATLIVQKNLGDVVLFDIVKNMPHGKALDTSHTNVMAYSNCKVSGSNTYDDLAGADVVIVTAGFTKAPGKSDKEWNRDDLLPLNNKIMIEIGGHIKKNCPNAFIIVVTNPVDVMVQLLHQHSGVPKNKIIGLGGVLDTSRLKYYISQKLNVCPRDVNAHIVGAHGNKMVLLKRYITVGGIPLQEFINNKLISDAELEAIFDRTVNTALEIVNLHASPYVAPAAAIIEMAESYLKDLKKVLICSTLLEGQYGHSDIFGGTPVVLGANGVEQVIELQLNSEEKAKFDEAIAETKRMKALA

Turning to `COc1ccc2nccc([C@@H](O)CN3CCC(NCCOc4ccc(F)cc4[N+](=O)[O-])CC3)c2c1`, the growth inhibition is 92% (active) in assay [1] and 99% (active) in assay [4]. The inhibition was 8% in assay [2] and -1% in assay [3]. Besides, the outcome in assay [5], in assay [6], in assay [7] and in assay [8] was inactive.
For the compound `COc1ccc(-c2ccc(NC(=O)c3ccc(C#N)cc3)cc2)cc1CNC(C)C`, the growth inhibition in assay [1] was 38%; in assay [4] it was 100% (active). The inhibition is 19% in assay [2] and -3% in assay [3]. Moreover, the result in assay [5], in assay [6], in assay [7] and in assay [8] was inactive.
Take `O=c1cc(NCCCNCc2cc(C(F)(F)F)ccc2F)[nH]c2ccccc12`: the figures for the growth inhibition in assay [1] and in assay [4] were 43% and 94% (active), respectively. The inhibition in assay [2] is 0%; in assay [3], -2%. The outcome in assay [5], in assay [6], in assay [7] and in assay [8] was inactive.
On to `Oc1cccc(/C=N/Nc2ccnc3cc(Cl)ccc23)c1`, for which the growth inhibition is 95% (active) in assay [1] and 104% (active) in assay [4]. Also, the inhibition in assay [2] is -9%; in assay [3], 0%. Also, the outcome in assay [5], in assay [6], in assay [7] and in assay [8] was inactive.
Take `CC12CCC(C(=O)N(CC(O)Cn3c4ccc(Cl)cc4c4cc(Cl)ccc43)C1=O)C2(C)C` (stereo not given): the growth inhibition in assay [1] was 99% (active); in assay [4], 100% (active). In addition, the inhibition in assay [2] was -1%; in assay [3] it was -5%. For the same compound, the result in assay [5], in assay [6], in assay [7] and in assay [8] was inactive.
As to `COc1ccccc1C1CCN(C2CCC(NC(=O)/C=C/c3cc(F)cc(C(F)(F)F)c3)CC2)CC1` (stereo not given), the growth inhibition was 57% (active) in assay [1] and 98% (active) in assay [4]. The inhibition in assay [2] was 92% (active); in assay [3] it was -1%. Moreover, the result in assay [5], in assay [6], in assay [7] and in assay [8] was inactive.
Regarding `COc1cccc(NC(=O)[C@H](C(C)C)n2c(=O)[nH]c3ccccc3c2=O)c1`, the growth inhibition was 100% (active) in assay [1] and 101% (active) in assay [4]. Further, the inhibition in assay [2] and in assay [3] was -1% in each case. Further, the outcome in assay [5], in assay [6], in assay [7] and in assay [8] was inactive.
On to `O=C(NC1CCN(Cc2ccccc2)CC1)c1ccc(CNC2CCN(Cc3ccccc3)CC2)cc1`, for which the growth inhibition in assay [1] was 58% (active); in assay [4], 99% (active). Also, the inhibition in assay [2] is 14%; in assay [3], 3%. The result in assay [5], in assay [6], in assay [7] and in assay [8] was inactive.
Consider `O=C(Nc1ccc(C(=O)Oc2ccc(-c3ccccc3)cc2)cc1)N[C@@H](Cc1ccc(O)cc1)C(=O)NC1CCN(Cc2ccc(O)cc2)C1` (stereo not given in full), for which the results for the growth inhibition in assay [1] and in assay [4] were 60% (active) and 94% (active), respectively. Besides, the inhibition in assay [2] was -7%; in assay [3], 0%. Moreover, the result in assay [5], in assay [6], in assay [7] and in assay [8] was inactive.
Turning to `COc1c(C)cc(I)cc1CNCCCNc1cc(=O)c2ccccc2[nH]1`, the growth inhibition is -2% in assay [1] and 84% (active) in assay [4]. Moreover, the inhibition in assay [2] is -1%; in assay [3], 2%. Also, the outcome in assay [5], in assay [6], in assay [7] and in assay [8] was inactive.
As for `O=C(NCc1ccccn1)C(c1cc2ccccc2o1)N1CCN(C(c2ccccc2)c2ccccc2)CC1` (stereo not given), the growth inhibition is 68% (active) in assay [1] and 95% (active) in assay [4]. The inhibition in assay [2] was 17%; in assay [3] it was 0%. Further, the outcome in assay [5], in assay [6], in assay [7] and in assay [8] was inactive.
Regarding `Cc1cnccc1/C=C/c1cccc(OCCCN2CCc3ccc(S(C)(=O)=O)cc3CC2)c1`, the values for the growth inhibition in assay [1] and in assay [4] were 72% (active) and 92% (active), respectively. The inhibition in assay [2] and in assay [3] was 1% each time. The result in assay [5], in assay [6], in assay [7] and in assay [8] was inactive.
In the case of `CC(=O)OC[C@H]1O[C@@H](C#Cc2ccccc2)[C@H](OC(C)=O)[C@@H](OC(C)=O)[C@@H]1OC(C)=O`, the growth inhibition is 90% (active) in assay [1] and 95% (active) in assay [4]. Also, the inhibition was 5% in assay [2] and 0% in assay [3]. Also, the outcome in assay [5], in assay [6], in assay [7] and in assay [8] was inactive.
In the case of `Cc1ccccc1C1CCN(C2CCC(NC(=O)/C=C/c3ccc(C#N)cc3)CC2)CC1` (stereo not given), the growth inhibition in assay [1] was 13%; in assay [4], 87% (active). Further, the inhibition in assay [2] is 39%; in assay [3], 0%. The result in assay [5], in assay [6], in assay [7] and in assay [8] was inactive.
With `Cc1[nH]c2ccc(-c3ccc(OC(F)(F)F)cc3)cc2c(=O)c1C#N`, the growth inhibition in assay [1] was 97% (active); in assay [4], 98% (active). In addition, the results for the inhibition in assay [2] and in assay [3] were -5% and -9%, respectively. Further, the outcome in assay [5], in assay [6], in assay [7] and in assay [8] was inactive.
In the case of `CC1(C)N=C(N)N=C(N)N1c1ccc(I)cc1`, the values for the growth inhibition in assay [1] and in assay [4] were 1% and 92% (active), respectively. The values for the inhibition in assay [2] and in assay [3] were 16% and 1%, respectively. Moreover, the outcome in assay [5], in assay [6], in assay [7] and in assay [8] was inactive.
Regarding `c1cc(-c2ccc(CNCc3ccc(-c4csnn4)cc3)cc2)cc(-c2nc3ccccc3[nH]2)c1`, the growth inhibition is 96% (active) in assay [1] and 100% (active) in assay [4]. In addition, the inhibition in assay [2] is 60% (active); in assay [3] it was -7%. The outcome in assay [5], in assay [6], in assay [7] and in assay [8] was inactive.
`COc1ccc(NC(=O)[C@H](Cc2ccccc2)Nc2cc(C)nc(NCCc3ccc(F)cc3)n2)cc1`: the values for the growth inhibition in assay [1] and in assay [4] were 82% (active) and 101% (active), respectively. Also, the results for the inhibition in assay [2] and in assay [3] were 17% and -3%, respectively. Also, the outcome in assay [5], in assay [6], in assay [7] and in assay [8] was inactive.
In the case of `COc1ccc(C(=O)CCC(=O)N(Cc2ccc(-c3ccc(CNCCc4ccc(S(C)(=O)=O)cc4)cn3)cc2)C2C[C@@H]3CC[C@H]2C3)cc1F` (stereo not given in full), the growth inhibition in assay [1] was 34%; in assay [4], 97% (active). Further, the inhibition in assay [2] is 5%; in assay [3], 0%. Besides, the result in assay [5], in assay [6], in assay [7] and in assay [8] was inactive.
With `CS(=O)(=O)c1ccc(CCNCc2ccc(-c3ccc(CN(C(=O)c4ccco4)C4CCN(Cc5ccccc5)CC4)cc3)nc2)cc1`, the values for the growth inhibition in assay [1] and in assay [4] were 38% and 85% (active), respectively. Further, the results for the inhibition in assay [2] and in assay [3] were 13% and -1%, respectively. In addition, the result in assay [5], in assay [6], in assay [7] and in assay [8] was inactive.
